Rows were chosen to be rich in hits. Some 14% of all compounds tested hit in one or more screens of this group.
Pf growth 96h – Primary qHTS for delayed death inhibitors of the malarial parasite plastid, 96 hour incubation | P. falciparum luciferase reporter growth, 96 h | Potency, µM (highest dose often 28.7 µM), most hits filed as inhibitors | actives 6.9% (n = 320,000)
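Infected RBCs, 2% Hct / 0.05% parasitemia final; luciferase-reporter P. falciparum; cpd 96 h, 37 C, 5% CO2; luciferase detection reagent; luminescence.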
Giardia FBPA inh – qHTS Assay for Inhibitors of Fructose-1,6-bisphosphate Aldolase from Giardia Lamblia; A8B2U2; purified Giardia FBPA; Potency, µM (highest dose often 59.6 µM), actives largely listed as inhibitors; actives 0.71% (n = 290,000); AID 2451, 2010; also: nearly all actives have a fitted effect of over 55% in size
Target sequence (A8B2U2 whole entry, looked up): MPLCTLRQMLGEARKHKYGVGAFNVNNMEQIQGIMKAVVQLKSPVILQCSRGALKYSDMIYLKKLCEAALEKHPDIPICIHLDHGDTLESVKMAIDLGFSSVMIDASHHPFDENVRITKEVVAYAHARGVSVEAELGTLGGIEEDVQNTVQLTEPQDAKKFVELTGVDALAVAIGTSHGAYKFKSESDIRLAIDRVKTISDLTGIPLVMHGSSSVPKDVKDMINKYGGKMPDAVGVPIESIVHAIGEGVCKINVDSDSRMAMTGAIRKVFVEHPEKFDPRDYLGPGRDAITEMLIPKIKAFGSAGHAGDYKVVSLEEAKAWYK
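Giardia FBPA (40 nM reagent) was preincubated 10 min at RT with compound (up to 57.5 uM final), then substrate plus GAPDH/TPI/NAD/arsenate coupling system with diaphorase/resazurin was added; resorufin fluorescence (525/598 nm) was read after 20 min.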
Pf growth 48h – Primary qHTS for delayed death inhibitors of the malarial parasite plastid, 48 hour incubation. actives 5.9% (n = 310,000). P. falciparum luciferase growth in erythrocytes, 48 h. Potency, µM (titrated, usually from 28.7 µM), hits mostly inhibitors
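A one-generation exposure of luciferase-tagged malaria parasites in RPMI 1640/Albumax erythrocyte culture, 37 C and 5% CO2. Inhibition is inferred from decreased luminescence after adding detection reagent.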
HCMV antiviral – qHTS Assay for inhibitors of the human cytomegalovirus (HCMV); activity change, negative = inhibition, % at 57.5 µM; AID 1259415, 2018; actives 4.5% (n = 410,000); HFF cells, HCMV-luciferase reporter, 72 h; active compounds read low; in the data active = activity change below about -60%; inconclusive = no clear call, values can overlap the other calls; inactive = above about -39%
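Steps: HFFs plated, 16 h 37C; compounds added; HCMV-luciferase added to MOI 1 PFU/cell; 72 h 37C; OneGlo reagent, 5 min room temperature; luminescence read, normalized to controls.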
Sm TGR block – qHTS Assay for the Inhibitors of Schistosoma Mansoni Peroxiredoxins. Schistosoma mansoni thioredoxin glutathione reductase (TGR), Q962Y6. purified TGR, DTNB reduction, TNB absorbance 405 nm. Potency, µM (series often up to 114 µM), most hits filed as inhibitors. actives 3% (n = 360,000); also: nearly all actives have a fitted effect of over 60% in size
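Kinetic colorimetric format: TGR-catalysed, NADPH-driven DTNB reduction monitored via TNB absorbance. Enzyme dispensed at 20 nM; compound exposure 15 min at room temperature before reaction start.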
Large screens that a line does not name were inactive. Unless noted, calls follow the shape of the dose curve; as a rule, active = well fitted curve in the direction sought with a large enough effect; inconclusive = small, poorly fitted or top-dose-only effect, or another doubt; inactive = no such curve, though single readings can be large; an effect the other way counts as inactive or inconclusive.

CC(C)N1C(=O)CC2(CC[N+](C)(CCOC(=O)C(c3ccccc3)c3ccccc3)CC2)C1=O (stereo not drawn)	Giardia FBPA inh inconclusive, Sm TGR block 50µM
CC(=O)Nc1cccc(S(=O)(=O)N2CCCCCC2)c1	HCMV antiviral -100
NS(=O)(=O)c1ccc(NC(=S)NC(=O)/C=C/c2ccco2)cc1	Pf growth 96h inconclusive, Sm TGR block 40µM
O=C(NCc1ccncc1)c1cccc(S(=O)(=O)Nc2ccc(F)cc2)c1	Sm TGR block inconclusive (no result: Giardia FBPA inh)
Cc1ccnc(SCC(=O)N2CCc3ccccc3C2)n1	Pf growth 48h inconclusive, Sm TGR block 32µM
OC(COc1ccc2c(c1)CCC2)Cn1cnc2ccccc21 (stereo not drawn)	Pf growth 48h 10µM
CN(C)C(=O)CSc1nc(-c2ccccc2)nc2c1CCCC2	Pf growth 96h 9.3µM, Pf growth 48h inconclusive
O=C(Nc1cccc(S(=O)(=O)N2CCCC2)c1)c1cc(-c2ccccn2)nc2ccccc12	Pf growth 96h inconclusive, Pf growth 48h 12µM
NNC(=O)[C@@H]1C[C@@H]1c1ccccc1	Pf growth 96h inconclusive
COC(=O)c1sc(C(C)(C)C)cc1CS(=O)(=O)c1ccccn1	Pf growth 96h 13.1µM, Pf growth 48h inconclusive
COc1cc2c[n+](C)c3c4ccccc4ccc3c2cc1OC	HCMV antiviral -82 (no result: Pf growth 96h, Giardia FBPA inh, Pf growth 48h, Sm TGR block)
COC(=O)c1cc(NC(=O)c2ccc(Cn3cc(Cl)cn3)o2)cc(C(=O)OC)c1	Pf growth 48h inconclusive (no result: Pf growth 96h)
CN(C)c1ccc(-c2sc(Nc3ccccc3)n[n+]2-c2ccc(F)cc2)cc1	Pf growth 96h inconclusive
c1ccc2c(c1)CCC[C@@H]2C1=NCCN1	none (no result: HCMV antiviral, Sm TGR block)
Cc1ccc(CNC(=O)C23CN(Cc4ccccc4)CC2C(c2ccc([N+](=O)[O-])cc2)=NO3)cc1 (stereo not drawn)	Pf growth 96h inconclusive, Pf growth 48h 12µM
CCCC(=O)Nc1cccc(OCc2cc(=O)n3cccc(C)c3n2)c1	none (no result: Pf growth 96h, Giardia FBPA inh, Pf growth 48h)
O=C(CNc1ccc(Br)cc1)c1ccc(Br)s1	none
CC(Nc1cc(C)cc(C)c1)=[N+](C)CCNS(=O)(=O)c1ccc(Cl)cc1	none
CC(C)OC(=O)C1C2C=CC3(CN(C(C)c4ccc(Br)cc4)C(=O)C13)O2 (stereo not drawn)	Pf growth 96h 10µM (no result: Pf growth 48h)
COc1cc(/C=C2/C(=O)ON=C2c2ccccc2)ccc1O	Sm TGR block 25µM
COC(=O)NC(c1ccccc1)C(C(=O)OC)C(=O)OC (stereo not drawn)	none (no result: Pf growth 96h, Pf growth 48h, HCMV antiviral, Sm TGR block)
COc1ccc(N(CC(=O)Nc2ccc(F)cc2)S(=O)(=O)c2ccccc2[N+](=O)[O-])c(OC)c1	Pf growth 48h inconclusive
CCO[C@@H]1OC(C(=O)NCc2ccccc2)=C[C@H](c2ccc(C(F)(F)F)cc2)[C@H]1CCCO	Pf growth 96h 8.3µM, Pf growth 48h 4.7µM
Cc1cccn2c(=O)c3cc(C(=O)NCc4cccnc4)c(=N)n(CC4CCCO4)c3nc12 (stereo not drawn)	Pf growth 48h inconclusive, HCMV antiviral inconclusive (no result: Giardia FBPA inh)
COc1cc2[nH]c(=S)n(Cc3ccc(C)cc3)c(=O)c2cc1OC	Pf growth 96h 10.4µM
CSCCC(NS(=O)(=O)c1ccc(Br)cc1)C(=O)OCC(=O)NC1CC1 (stereo not drawn)	Pf growth 96h inconclusive, HCMV antiviral -65
CCc1ccc(OC)c(S(=O)(=O)Nc2ccc(Cc3ccncc3)cc2)c1	Pf growth 48h inconclusive, HCMV antiviral -75.0
CCc1ccccc1NC(=O)C1CCCN(S(=O)(=O)c2ccc3c(c2)CC(C)N3C(C)=O)C1 (stereo not drawn)	Pf growth 96h 13µM, Pf growth 48h inconclusive
CC1CCCC(NC(=O)COC(=O)c2ccc3ncsc3c2)C1C (stereo not drawn)	none (no result: Giardia FBPA inh)
O=C(O)CCc1ccc(-c2cccs2)n1CCc1ccccc1	Pf growth 96h inconclusive, Pf growth 48h inconclusive, Sm TGR block 10µM
O=C(NNCc1ccc(O)cc1)c1ccccc1Cl	none
COc1cccc2c1Oc1ncccc1N(C(=O)CCC(=O)NCc1ccccc1F)C2	Pf growth 96h 12µM, HCMV antiviral inconclusive (no result: Giardia FBPA inh)
CCOC(=O)c1c(NC(=O)CSc2nnc(C)c(=O)[nH]2)sc(C)c1-c1ccc(C)cc1	none
CCc1ccc2[nH]c3nc(C)cc(C)c3c(=O)c2c1	Pf growth 48h 3.3µM
O=c1[nH]c(C2CCCN(S(=O)(=O)c3ccccc3)C2)nc2c1nnn2Cc1ccccc1Br (stereo not drawn)	Pf growth 96h inconclusive, Pf growth 48h inconclusive
CCOC(=O)c1c(C)oc2c1c(C=NCC1CCCO1)c(O)c1ccccc12 (stereo not drawn)	Giardia FBPA inh inconclusive, Pf growth 48h inconclusive
COc1ccc(N/C(C)=C/C(=O)c2ccccc2)cc1	Pf growth 96h 12µM
COc1ccccc1N(CC(O)COc1ccc(C)cc1)S(=O)(=O)c1ccccc1 (stereo not drawn)	Pf growth 96h 2.1µM, Pf growth 48h inconclusive
COC(=O)CCC(=O)Nc1ccc(S(=O)(=O)N2CCc3ccccc32)cc1	none
O=C1CC(N2CCC(c3nc4ccccc4o3)CC2)C(=O)N1c1ccc(F)cc1 (stereo not drawn)	none
Cc1ccc2nccc(C(=O)N3CCCC(Nc4ccc(F)cc4)C3)c2c1 (stereo not drawn)	Pf growth 96h inconclusive
C[C@H](NC(=O)c1[nH]cnc1C(=O)Nc1cccc(Cl)c1)c1ccccc1	Pf growth 96h inconclusive, Pf growth 48h inconclusive, HCMV antiviral inconclusive (no result: Giardia FBPA inh)
O=C(Nc1ccc(F)cc1)c1ccc(NC(=O)C2CCCO2)cc1 (stereo not drawn)	Pf growth 96h 1.9µM (no result: HCMV antiviral)
COc1cccc(NC(=O)C2CCN(S(=O)(=O)c3c(C)noc3C)CC2)c1	none (no result: Pf growth 96h, Giardia FBPA inh, Pf growth 48h)

Source: PubChem
